# PNC assembly inh = blocks assembly of the perinucleolar compartment. activity change (PNC), negative = inhibition, % at 10 µM. 140,000 compounds, 3.1% hits. PC3M PTB-GFP, PNC prevalence imaging, 16 h; hits give low values;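 active = readout at or below -70, meaning at least 70% loss of cells showing the perinucleolar compartment, a nuclear body marking cancer cells; inconclusive = readout between -30 and a set limit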;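 also: plate controls were DMSO wells for no effect and camptothecin positive control wells for full effect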
#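 Compounds are pinned in duplicate onto adhered PC3M cells stably expressing GFP-tagged PTB and incubated 16 h at 37 C. Cells are then fixed, nuclei stained with Hoechst, and PNC-positive cells counted.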
# HPGD block = blocks human HPGD enzyme activity; AID 894; purified HPGD, NADH fluorescence kinetic, PGE2 substrate; Potency, µM, for inactives: at the highest dose activity change, negative = inhibition, most hits filed as inhibitors; 150,000 compounds, 4.3% hits; also: potency is read from the fitted curve at half-maximal effect
# Target sequence (P15428 whole entry, looked up): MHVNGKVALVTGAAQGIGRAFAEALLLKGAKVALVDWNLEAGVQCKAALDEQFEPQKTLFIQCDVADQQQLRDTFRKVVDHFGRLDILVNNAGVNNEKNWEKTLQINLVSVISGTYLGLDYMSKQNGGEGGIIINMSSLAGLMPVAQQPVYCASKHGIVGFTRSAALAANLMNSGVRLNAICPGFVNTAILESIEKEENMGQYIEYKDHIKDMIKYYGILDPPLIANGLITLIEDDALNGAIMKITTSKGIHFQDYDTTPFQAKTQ
#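 NADH formation kinetics: reaction with 30 uM PGE2 and 1 mM NAD+ (final), 20 nM enzyme, Tris-HCl pH 8 with Tween 20, after 15 min compound preincubation at room temperature. Fluorescence change, last versus first of five reads.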
# ALDH1A1 inh = ALDH1A1 (human) enzyme inhibition; P00352; Purified ALDH1A1, NADH fluorescence, propionaldehyde substrate; Potency, µM (highest dose often 75.3 µM), without a hit: at the highest dose activity, negative = inhibition, actives largely listed as inhibitors; 220,000 compounds, 7.3% hits; AID 1030;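 also: potency is read from the fitted curve at half-maximal effect; plate controls were no enzyme wells and a reference inhibitor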
# Numbers without * were called inactive; u = inconclusive; x = not tested or not shown; [ ] = remark or other dose. Shown are actives, neighbours in structure and some others; about 11% of the full set was active somewhere. Unless noted, calls follow the shape of the dose curve; as a rule, active = well fitted inhibition curve with a large enough effect (not every such curve was filed as active); inconclusive = small, poorly fitted or top-dose-only effect, or another doubt; inactive = no such curve, though single readings can be large or run the other way. Unless noted, % is scaled to controls: 0 for no effect and ±100 for the full control effect.
SMILES,PNC assembly inh,HPGD block,ALDH1A1 inh
Cc1nn(-c2ccccc2)c2c1C1(C(=O)N(C)c3ccccc31)C(C#N)=C(N)O2 (stereo unspecified),u,-0.9%,u
Clc1ccc(NCn2cncn2)nc1,-5.2,u,18.9µM*
CC1=CC(C)C2(CO)COC(c3ccccc3O)C1C2C (stereo unspecified),-15.1,1.4%,11.1%
NC(=O)[C@@H]1CCNc2c(I)cc([N+](=O)[O-])cc2C(=O)N[C@@H](CCC(=O)O)C(=O)N[C@@H](CO)C(=O)N1,34.7,-25.3%,-1.7%
C/C(=N\Nc1cccc(C(=O)O)c1)c1cc2ccccc2o1,x,x,3.9%
NCCC[C@@H](CC(=O)N[C@@H]1CCNC[C@H]1C(=O)N[C@H](CC(=O)N[C@@H](CCC(=O)O)CC(=O)O)Cc1c[nH]c2ccccc12)NC(=O)C[C@H](Cc1ccccc1)NC(=O)[C@@H]1CCCC[C@H]1N,x,-7.4%,-4.3%
N#C/C(C(=O)c1ccccc1)=C1/CCCN1,u,x,3.4%
Cc1cc(C)c(C)c(S(=O)(=O)N2CCN(CC(=O)NC(=O)NCc3ccccc3)CC2)c1C,-22.9,x,15.1%
CCOC(=O)N1CCN(C(=O)c2ccc3c(=O)n(Cc4ccc(Cl)cc4)c(=S)[nH]c3c2)CC1,16.3,-22.0%,10µM*
COc1ccccc1Nc1nc(C)cs1,u,-15.7%,17.8µM*
NC(=S)NNc1c(F)c(F)c(F)c(F)c1F,x,x,8.91µM*
CC(C)NS(=O)(=O)c1ccc(CCC(=O)Nc2ccc3c(c2)OCO3)cc1,u,-12.3%,0.398µM*
N#Cc1c(-c2ccccc2)nc2n1CCS2,x,x,4.4%
O=C(NCc1cccnc1)c1cccc(C(F)(F)F)c1,-94.1*,-1.1%,6.9%
c1csc(-c2nn3c(C4COc5ccccc5O4)nnc3s2)c1 (stereo unspecified),-15.3,8.91µM*,8.91µM*
NC(=O)c1cc(Br)cc(C2CCCCC2)c1O,x,x,-12.0%
O=C(O)Cc1cccc2c(=O)cc(-c3ccccc3)oc12,x,-4.7%,-4.7%[13.5 µM]
CCn1cc(C(=O)NCc2ccco2)c(=O)c2cc(S(=O)(=O)N3CCCC3)ccc21,x,x,25.1µM*
COc1cccc(Cn2c(=O)c(-c3cccs3)nc3cnc(Nc4cccc(OC)c4)nc32)c1,x,-0.3%,0.0%
O=C(Cc1ccccc1)N[C@H](c1ccccc1)P(=O)(O)CO,51.2,-4.4%,-0.4%
CC1(C)C(=O)Nc2ccccc2N1C(=O)COc1cccnc1[N+](=O)[O-],x,x,9.0%
CC(C)NC(=O)c1onc(CSc2ccc(F)cc2)c1C(=O)O,55.1,39.8µM*,u
CCCOc1ccc(N2C(=O)CC(NCCNc3ccc(S(=O)(=O)CC)cc3)C2=O)cc1 (stereo unspecified),u,-12.2%,u
COc1ccccc1CN1CCCC2(CCNCC2)C1,x,-10.3%,9.3%
O=C(CCc1ccccc1)NN1C(=O)C2C3C=CC(O3)C2C1=O (stereo unspecified),x,x,13.9%
SMILES,PNC assembly inh,HPGD block,ALDH1A1 inh
COC(=O)c1sccc1NC(=O)c1c(C)c(-c2cccc(Cl)c2)nc2ccccc12,u,-13.3%,-6.4%
Cc1c(NC(=O)C(C)OC(=O)c2c3c(nc4ccccc24)CCC3)c(=O)n(-c2ccccc2)n1C (stereo unspecified),11.0,-17.3%,-4.3%
CCOC(CNC(=O)c1ccc2nc(N3CCC(C)CC3)sc2c1)OCC,-8.0,-10.4%,14.1µM*
N#CCCCSc1nnnn1-c1cccc(Cl)c1,u,-15.5%,-7.0%
O=C1CC(=O)CC(c2ccco2)C1,-20.4,4.9%,7.5%
CS(=O)(=O)c1ccc([C@H](O)[C@H](CF)NC(=O)C(Cl)Cl)cc1,x,-9.9%,7.8%[20.9 µM]
COc1ccc(N2C(=O)CC(n3c(CCCCO)nc4ccccc43)C2=O)cc1 (stereo unspecified),-28.4,-18.0%,3.55µM*
COCCNC(=O)c1ccc2c(c1)nc(C)n2-c1cccc(F)c1,u,7.08µM*,4.3%
Nc1cc(Cl)ccc1N1CCCCC1,x,x,-10.1%
CN(C)c1nc(OCCNC(=O)Nc2ccccc2)nc(N2CCOCC2)n1,1.3,-4.0%,1.9%
Cc1cc(C)nc(SCC(=O)c2ccc3c(c2)OCCO3)n1,u,-27.1%,1.8%
C=CCn1c(O)c(C=Nc2ccc(CN3CCCCC3)cc2)c(=O)[nH]c1=S,x,x,-7.1%
O=C(Nc1nc2ccccc2n1CCN1CCOCC1)c1ccc(COc2ccccc2Br)o1,x,x,4.6%
O=C(O)c1ccccc1NS(=O)(=O)c1ccccc1F,x,-11.9%,1.8%
O=C(COc1ccc(S(=O)(=O)N2CCCC2)cc1)NCc1ccco1,-29.4,-10.3%,2.5%
Cc1ccc(O)c(C(=O)c2cnc3c(c2)COc2ccc(C)cc2-3)c1,u,17.8µM*,-4.1%
NC(=O)c1cc(N)ccc1N1CCCCC1,x,x,5.1%
CC(C)Cn1c(SCc2nc3ccccc3c(=O)[nH]2)nc2ccccc2c1=O,27.8,-5.5%,0.6%
Cc1cc(S(=O)(=O)N2CCCC2)ccc1OCC(=O)NCc1ccco1,-18.1,u,10µM*
CCc1ccc(/C=N\NC(=O)c2ccc(Br)o2)s1,-2.7,-23.7%,-4.1%
Cc1cc(C)n(CCOc2ccc(Cl)cc2Cl)n1,u,31.6µM*,-2.1%
C[C@@H]1CNCCN1S(=O)(=O)c1cccc2cnccc12,x,1.5%,-2.8%
O=C(c1cccnc1)N1CCN(S(=O)(=O)c2ccc(S(=O)(=O)N3CCCC3)cc2)CC1,u,3.0%,-14.1%
Cc1cccc(NC(=O)c2ccc([N+](=O)[O-])s2)c1C,u,-11.2%,0.891µM*
COc1ccc(Nc2oc(COc3ccc(Cl)cc3)nc2C#N)cc1,0.5,28.2µM*,-6.4%
SMILES,PNC assembly inh,HPGD block,ALDH1A1 inh
CCOc1ccc(C2NC(=O)NC(C)=C2C(=O)OC)cc1C (stereo unspecified),u,-20.5%,-12.8%
CC1(C)C2CCC13CS(=O)(=O)N[C@@H]3C2 (stereo partly specified),8.3,-4.0%,-3.2%
N#Cc1ccccc1Sc1ccccc1N,-18.2,1.2%,0.4%
O=C(Nc1cnccn1)Nc1ccc(Cl)cc1Cl,x,x,5.8%
COc1ccc(/C(C)=N\O)cc1OC,x,x,-1.5%
COc1ccc(N=Cc2cc3c(cc2O)OC(N)=C(C#N)C3c2ccccc2)cc1 (stereo unspecified),-21.1,-14.9%,-3.7%
C#CCOc1ccc(Br)cc1/C=N/O,30.3,14.1µM*,0.0%
CNC(=O)c1ccccc1S(=O)(=O)c1ccccc1C#N,12.0,-8.5%,-9.6%
CCOC(=O)/C(C#N)=C/c1cn(CCOc2ccc(OC)cc2)c2ccccc12,42.7,-18.0%,u
CCOc1ccc(-c2ccc(/C=C3/C(=N)N4C(C)=CSC4=NC3=O)o2)c([N+](=O)[O-])c1,9.0,u,u
Cn1cc(CNC(=O)C23CC4CC(CC(C4)C2)C3)cn1,-29.4,-13.9%,5.01µM*
CCC(c1nnnn1CC1CCCO1)N(CCCO)Cc1cc2cccc(C)c2[nH]c1=O (stereo unspecified),31.5,-11.0%,u
COc1ccc2[nH]cc(CCNc3ccnc(-c4ccoc4)n3)c2c1,x,x,4.8%
C/C(=N/NC(=O)c1cccs1)c1ccc(NC(=O)COc2ccc(Cl)cc2)cc1,49.2,-14.2%,7.8%
Cc1cc(-c2ccccc2)c(C#N)c(SCC(N)=O)n1,12.6,-13.0%,12.6µM*
COc1ccccc1-c1noc(CCC(=O)Nc2ccccc2Cl)n1,u,25.1µM*,28.2µM*
CCC(=O)Nc1nc(-c2ccc3c(c2)OCCO3)cs1,-8.9,-5.4%,u
c1ccc(C2=NNC(=NCc3ccc4c(c3)OCO4)SC2)cc1,u,x,25.1µM*
